The nature of test [1]: NCI Yeast Anticancer Drug Screen. Data for the rad50 strain (AID 155).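 Further: 0% = growth of vehicle-only cultures of the same strain.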 Conditions: S. cerevisiae rad50 strain growth inhibition; at 50.0 µM; stronger effect = higher value. The procedure, abridged:
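Cells are treated with compound, grown, and their growth is then scored against vehicle-only cultures of the same repair-deficient yeast strain.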

A short description of test [2]: NCI Yeast Anticancer Drug Screen. Data for the mec2-1 strain (AID 157). Conditions: S. cerevisiae mec2-1 strain, at 50.0 µM, stronger effect = higher value. The procedure, abridged: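 Using mec2-1 yeast: add compound, measure growth, express inhibition versus vehicle-treated cultures.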
Test [3] is described as follows: NCI Yeast Anticancer Drug Screen. Data for the sgs1 mgt1 strain (AID 161).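 Further: 0% = growth of cultures given vehicle only.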 Conditions: S. cerevisiae sgs1 mgt1 strain, at 50.0 µM, stronger effect = higher value. The method in brief: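 Compounds are added to genetically altered yeast, and growth is compared with cultures given vehicle alone to give percent inhibition.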
The nature of test [4]: NCI Yeast Anticancer Drug Screen. Data for the cln2 rad14 strain (AID 165).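 Further: 0% = growth equal to vehicle treated cultures.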 Conditions: S. cerevisiae cln2 rad14 strain, at 50.0 µM, stronger effect = higher value. The method in brief:
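Yeast strain cln2 rad14, bearing defects in cell cycle control and DNA repair, serves as the test system; values reflect growth inhibition compared with vehicle.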

Test [5] can be described thus: NCI Yeast Anticancer Drug Screen. Data for the bub3 strain (AID 167). Conditions: S. cerevisiae bub3 mutant strain, at 50.0 µM, stronger effect = higher value. The method in brief:
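Part of a panel of yeast mutants defective in DNA damage repair or cell cycle regulation. Each strain is grown with compound, and inhibition is calculated relative to solvent-treated cultures.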

Test [6] is described as follows: NCI Yeast Anticancer Drug Screen. Data for the mlh1 rad18 strain (AID 175). Conditions: S. cerevisiae mlh1 rad18 strain growth inhibition; at 50.0 µM; stronger effect = higher value. The method in brief:
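Steps: expose repair-defective yeast to compound; measure growth; express inhibition against vehicle-treated controls.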

The panel holds about 79,000 compounds, 15% with a hit somewhere; the sample as a whole holds those more often. Values without a mark were called inactive. The source made the active and inactive calls. No stated cut-off is given here; in the data, active means growth inhibition above about 70%; inactive means the rest.

In the case of `c1ccc(C2CCN3c4ccc5ccccc5c4NCC23)cc1` (stereo not given), the growth inhibition was 36% in test [1]; 68% in test [2]; 45.6% in test [3]; 14.5% in test [4]; 88.8% (active) in test [5]; 67.3% in test [6].
On to `CSc1ccc(NC(=O)Nc2cc(C)c(C)cc2C)cc1`, for which the growth inhibition in test [1] is 16.6%; in test [2] it was 2.1%; in test [3], 6.75%; in test [4], 21.4%; in test [5] it was 14.5%; in test [6] it was 2.85%.
In the case of `O=C(Cc1ccccc1)N/N=C(\C1=Nc2ccc([N+](=O)[O-])cc2NC1O)C(O)c1ccc([N+](=O)[O-])cc1` (stereo not given), the growth inhibition is 10% in test [1]; 9.6% in test [2]; 1.7% in test [3]; 18.2% in test [4]; 20.6% in test [5]; 18.2% in test [6].
Take `Cc1cc2c(cc1C)NC(=O)CC(=O)N2`: the growth inhibition in test [1] is -3.45%; in test [2], -28.8%; in test [3], -8.45%; in test [4], 1.95%; in test [5] it was -18.7%; in test [6], 14.4%.
For the compound `Clc1ccc(C=NC23CC4CC(CC(C4)C2)C3)cc1Cl`, the growth inhibition was -19.1% in test [1]; -24.1% in test [2]; -16.2% in test [3]; 17.6% in test [4]; 7.55% in test [5]; 12% in test [6].
Regarding `CCOC(=O)N1N=NC(c2ccccc2)C1(c1ccccc1)N1CCOCC1` (stereo not given), the growth inhibition is 38.8% in test [1]; -14.8% in test [2]; 30.3% in test [3]; 4.05% in test [4]; 10.4% in test [5]; 8.7% in test [6].
`Oc1[nH]c2ccccc2c1N=Nc1nc(-c2ccc(Br)cc2)cs1`: the growth inhibition in test [1] was -24.9%; in test [2], -24.8%; in test [3], -17.4%; in test [4] it was -10.2%; in test [5], 12%; in test [6] it was 5.5%.
With `COc1cccc2c(Nc3ccc(S(=O)(=O)Nc4ncccn4)cc3)c3ccc([N+](=O)[O-])cc3nc12`, the growth inhibition in test [1] is 59.8%; in test [2] it was 12.1%; in test [3], 29.2%; in test [4], 11.2%; in test [5], 32.2%; in test [6] it was 16.2%.
With `O=[N+]([O-])c1ccc(OC2OC(CO)C(O)C(O)C2O)cc1` (stereo not given), the growth inhibition in test [1] is 31.2%; in test [2], -0.45%; in test [3], -4.7%; in test [4] it was 5.1%; in test [5], 24%; in test [6], 10.2%.
Consider `O=[N+]([O-])c1ccccc1OC1OC(CO)C(O)C(O)C1O` (stereo not given), for which the growth inhibition in test [1] is -2.35%; in test [2], -5.6%; in test [3], 14.2%; in test [4], -33.8%; in test [5] it was -14.8%; in test [6], 7.2%.
Take `CCCC(C)OC(=O)Nc1cccc(O)c1` (stereo not given): the growth inhibition in test [1] is -2.3%; in test [2], -10.9%; in test [3], -5.3%; in test [4], -10.9%; in test [5], -21.5%; in test [6] it was -5.05%.
With `CN1CCCC(NC(c2ccccc2)c2ccccc2)C1` (stereo not given), the growth inhibition in test [1] is 25.4%; in test [2], 0.45%; in test [3] it was 23.9%; in test [4] it was -11.8%; in test [5], 34.5%; in test [6] it was 18.9%.
For the compound `O=c1cc(O)n(C2=NCCN2)[nH]1`, the growth inhibition in test [1] was -6.45%; in test [2], -23.6%; in test [3], -0.2%; in test [4], 16.2%; in test [5], -12.5%; in test [6] it was -9.95%.
Regarding `CCOC(=O)N1C2c3ccccc3C3C(C21)N3C(=O)OCC` (stereo not given), the growth inhibition is -0.3% in test [1]; -12.3% in test [2]; 0.3% in test [3]; 1.95% in test [4]; 3.9% in test [5]; -11.4% in test [6].
With `O=C1NC(=O)C2(CCC(O)C2)c2cc[n+]([O-])cc21` (stereo not given), the growth inhibition in test [1] was -8.55%; in test [2], -41.4%; in test [3] it was -13.6%; in test [4], 8.25%; in test [5], -25.6%; in test [6], -83.8%.
With `COc1ccc2oc(C(=O)O)cc2c1`, the growth inhibition is -4.55% in test [1]; -3.65% in test [2]; -9.05% in test [3]; -25% in test [4]; -6.6% in test [5]; 0.6% in test [6].
For `Cc1c(C2(c3cc(C(C)C)c(O)c(CN(CC(=O)O)CC(=O)O)c3C)OS(=O)(=O)c3ccccc32)cc(C(C)C)c(O)c1CN(CC(=O)O)CC(=O)O`, the growth inhibition in test [1] is 4.3%; in test [2], 0.7%; in test [3], -1.75%; in test [4], 24.7%; in test [5], 2.8%; in test [6], 4.95%.
For `CC[n+]1c(C)sc2cc(Cl)c(-c3ccccc3)cc21`, the growth inhibition was 23.4% in test [1]; 17.2% in test [2]; 30.4% in test [3]; -6.25% in test [4]; -3.25% in test [5]; 34.1% in test [6].
Consider `COc1ccc(CC2COC(=O)C2Cc2ccc(OC)c(OC)c2)cc1OC` (stereo not given), for which the growth inhibition was 6.35% in test [1]; 5.95% in test [2]; -17.6% in test [3]; -11.6% in test [4]; 8.1% in test [5]; 12.8% in test [6].
For the compound `CC(C)(C)C(=O)OCCN(CCOC(=O)C(C)(C)C)C(=O)COC(=O)C(C)(C)C`, the growth inhibition in test [1] is 31.4%; in test [2], -0.95%; in test [3], 21.1%; in test [4], 20.7%; in test [5], -3.25%; in test [6], 20.4%.

The record behind these values is PubChem BioAssay (NCI).
